# Assay outcomes deposited in PubChem BioAssay by Broad Institute.
# Most compounds without a hit are left out; they make up all but 1.5% or so of the library.
# miR-122 sensor = inhibitors of miR-122 in Huh7 cells; Huh7 miR-122 Renilla luciferase sensor, 48 h; neutral wells = 0, positive control = 100; activation (reporter increase), % at 12.5 µM; 0.3% of 340,000 active; AID 602342;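 active = mean replicate activation score at least 90 and every replicate individually at or above 90; inconclusive = only one of the two criteria met; inactive = neither criterion met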;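 note: higher luciferase means less miR-122 activity so hits act as miR-122 inhibitors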
# RAD52 inh = inhibitors of human RAD52 DNA annealing; P43351; AID 651710; 0.46% of 360,000 active; inhibition, % at 18.7 µM; recombinant RAD52 DNA annealing, FRET fluorescence;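 active = every replicate showing at least 50% inhibition; inconclusive = mean inhibition at least 50% but not in every replicate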
# CASP6 VEID inh = blocks human caspase-6 cleavage activity; 0.53% of 350,000 active; inhibition, % at 12.5 µM; AID 686996; purified caspase-6, Z-VEID-R110 cleavage fluorescence; P55212;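 active = mean inhibition across replicates at least about 35%, with every replicate also reaching that limit, limit read from the data; inconclusive = only one of the two criteria met; inactive = neither criterion met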;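 note: 0% = median of neutral control wells and 100% = no fluorescence left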
# NSD2 inh = blocks human histone methyltransferase NSD2 | AID 743445 | inhibition, % at 12.5 µM | NSD2 peptide methylation, AlphaScreen, 120 min | 0.54% of 310,000 active; in the data active = inhibition above about 50%
# Target sequence (O96028 whole entry, looked up): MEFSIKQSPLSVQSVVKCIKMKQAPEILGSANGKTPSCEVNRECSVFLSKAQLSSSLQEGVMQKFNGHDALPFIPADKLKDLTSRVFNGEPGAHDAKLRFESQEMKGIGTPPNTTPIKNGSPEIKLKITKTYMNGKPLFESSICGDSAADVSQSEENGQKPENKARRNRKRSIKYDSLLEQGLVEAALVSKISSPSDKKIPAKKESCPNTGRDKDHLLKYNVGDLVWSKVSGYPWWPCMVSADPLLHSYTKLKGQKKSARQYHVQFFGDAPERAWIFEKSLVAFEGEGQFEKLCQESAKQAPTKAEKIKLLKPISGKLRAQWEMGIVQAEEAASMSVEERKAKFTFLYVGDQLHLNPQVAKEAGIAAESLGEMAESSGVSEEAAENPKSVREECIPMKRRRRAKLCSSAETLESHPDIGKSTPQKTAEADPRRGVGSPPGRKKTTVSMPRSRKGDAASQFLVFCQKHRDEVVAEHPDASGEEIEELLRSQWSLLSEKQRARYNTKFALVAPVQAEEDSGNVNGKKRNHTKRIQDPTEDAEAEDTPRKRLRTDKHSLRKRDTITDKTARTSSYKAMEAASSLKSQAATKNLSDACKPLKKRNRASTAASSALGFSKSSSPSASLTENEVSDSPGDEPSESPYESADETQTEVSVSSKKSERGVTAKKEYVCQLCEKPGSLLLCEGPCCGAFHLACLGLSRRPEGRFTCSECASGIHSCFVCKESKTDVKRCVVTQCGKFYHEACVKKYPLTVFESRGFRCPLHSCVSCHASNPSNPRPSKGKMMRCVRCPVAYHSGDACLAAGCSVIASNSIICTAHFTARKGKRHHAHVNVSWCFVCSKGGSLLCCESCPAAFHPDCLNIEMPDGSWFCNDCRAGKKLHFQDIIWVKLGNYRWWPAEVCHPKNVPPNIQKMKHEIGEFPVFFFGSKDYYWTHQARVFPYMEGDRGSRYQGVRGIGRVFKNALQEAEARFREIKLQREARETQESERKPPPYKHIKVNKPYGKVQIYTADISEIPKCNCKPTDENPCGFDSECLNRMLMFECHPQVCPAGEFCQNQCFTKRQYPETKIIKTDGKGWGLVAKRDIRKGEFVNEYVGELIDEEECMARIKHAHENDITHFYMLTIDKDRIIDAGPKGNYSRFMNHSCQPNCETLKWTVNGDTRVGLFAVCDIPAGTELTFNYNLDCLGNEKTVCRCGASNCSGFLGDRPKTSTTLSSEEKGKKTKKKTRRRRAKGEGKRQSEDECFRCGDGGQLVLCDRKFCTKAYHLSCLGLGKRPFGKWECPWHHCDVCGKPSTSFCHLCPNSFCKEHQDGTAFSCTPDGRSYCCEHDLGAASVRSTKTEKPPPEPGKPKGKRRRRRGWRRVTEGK
# MLL AF4-AF9 inh = MLL-AF4/AF9 protein interaction inhibition; AlphaScreen, biotin-AF4 peptide binding to FLAG-AF9; 0.47% of 350,000 active; inhibition, % at 10 µM; P42568;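 active = every replicate reaching a set inhibition limit, whatever the replicate mean, cut at about 25% in these data; inconclusive = mean inhibition reaches that limit but some replicates miss it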;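 note: 0% = plate neutral control median and 100% = total signal loss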
# Alpha artifact = counter-screen for NSD2 inhibitors: AlphaScreen artifacts; AC35, µM (doses to about 10 µM), for the others: at the highest dose activity change, negative = signal loss; 9.4% of 1,500 active; AlphaScreen artifact counterscreen, preloaded methylated H4 peptide; shares compounds with NSD2 inh; call rule not given here
# An asterisk follows results filed as active; i = inactive; ? = inconclusive; nt = not tested or not shown; [ ] = another dose, or the depositor's remark.
SMILES,miR-122 sensor,RAD52 inh,CASP6 VEID inh,NSD2 inh,MLL AF4-AF9 inh,Alpha artifact
CCN(CC)C1CCN(c2nc3nonc3nc2NCCOC)C1 (configuration not stated),-5.6,-1.8,-1.7,75.2*,2.6,-1.7%
C[C@@H]1CN([C@H](C)CO)C(=O)c2cccc(NS(=O)(=O)c3ccc(Cl)cc3)c2O[C@H]1CN(C)C(=O)Nc1ccc(F)cc1,-9.0[16.7 µM],nt,nt,nt,nt,nt
CN(C)c1ccc(N=c2sc3ccccc3n2C)cc1,-2.9,nt,nt,57.1*,nt,8.9µM*
Cn1c(N2CCCC2)nc2c1c(=O)n(Cc1ccc(Cl)cc1)c(=O)n2C,7.9,nt,nt,105.2*,nt,-5.3%
Cc1cc(Cl)ccc1OCCCC(=O)N1CCOCC1,-5.6,nt,nt,71.8*,nt,1.3%
CCOc1cc(NC2CS(=O)(=O)CC2O)c(OCC)cc1NC(=O)c1ccccc1 (configuration not stated),1.5,nt,nt,60.5*,nt,-6.9%
CCCc1nc2sc3ccccc3c(=O)c2c(=O)n1Cc1ccccc1,-2.3,-13.5,-2.2,61.4*,nt,-3.1%
c1coc(CNCCCN2CCOCC2)c1,-5.6,nt,nt,55.9*,nt,-4.1%
Nc1c(/C=C2/C=CC(=O)C(O)=C2)c(=O)nc2sc(CC(=O)N3CCOCC3)nn12,nt,-176.3,28.3,114.1*,-9.3,3.58µM*
N#CC1C(=O)Nc2cccnc21 (configuration not stated),-5.7,-24.8,58.7*,121.0*,-0.7,-0.3%
COc1ccc2c3c([nH]c2c1)[C@@H](CO)N(S(C)(=O)=O)CC31CCN(C(=O)CN(C)C)CC1,nt,nt,nt,nt,0.2,nt
O=C(Nc1cccc(Cl)c1)N1C[C@H]2[C@@H](c3ccccc31)[C@@H](CO)N2Cc1cccnc1,-1.8[16.7 µM],0.1,5.3,nt,1.9,nt
CCn1c(O)c(/C=N/n2cnnc2)sc1=S,-1.4,nt,nt,67.3*,nt,-2.7%
O=C(Nc1cc(S(=O)(=O)Nc2ccccc2F)ccc1Cl)c1ccc(F)cc1F,?,-7.4,1.2,88.9*,-0.4,-4.6%
COc1cc(OC)c(-c2c3cc(O)c(=O)cc-3oc3cc(O)c(O)cc23)cc1OC,nt,i,64.2*,142.7*,13.3,0.854µM*
O=C(Nc1cccc(C(F)(F)F)c1)c1cc(-c2ccco2)on1,nt,-18.9,-0.6,92.2*,-0.3,-1.9%
CN1C(=O)N(C)N(Cc2ccccc2)C(=O)N1Cc1ccccc1,nt,-5.9,-2.6,4.3,-4.0,nt
O=C(CN1CCOCC1)Nc1ccc(Oc2ccccc2)cc1,-1.7,nt,nt,53.4*,nt,-0.2%
O=C(N[C@@H]1CC[C@H](CCn2cc(-c3ccccc3)nn2)O[C@@H]1CO)c1cnccn1,nt,-1.3,4.5,nt,-0.8,nt
O=C(Nc1cccnc1)c1ccc(COc2cc(Cl)ccc2Cl)o1,-4.6,nt,nt,-0.7,nt,nt
[N-]=[N+]=NCc1ccccc1C[C@]1(C(=O)NCCN2CCOCC2)COC(c2ccc(OCCCO)cc2)=N1,nt,12.6,-0.5,nt,5.7,nt
CC(NC(=O)C1C2C=CC(C2)C1C(=O)O)c1ccccc1 (configuration not stated),-0.8,nt,nt,-4.3,nt,nt
ClN=C1C=CC=CC1=NCl,nt,nt,nt,107.6*,nt,-2.9%
O=C(C[C@H]1C[C@H]2c3cc(NC(=O)C4CCOCC4)ccc3O[C@H]2[C@H](CO)O1)NCc1ccccc1,5.0[16.7 µM],10.8,-0.6,nt,-1.0,nt
CC(C)C#Cc1ccc2c(c1)O[C@H](CN(C)C(=O)c1cccc(F)c1)[C@@H](C)CN([C@@H](C)CO)S2(=O)=O,-3.6[16.7 µM],4.3,1.9,nt,-7.2,nt
SMILES,miR-122 sensor,RAD52 inh,CASP6 VEID inh,NSD2 inh,MLL AF4-AF9 inh,Alpha artifact
O=c1cccccc1NCc1ccccc1,1.1,-13.3,17.2,2.9,nt,nt
Oc1ccc(-c2cn3c(n2)SCC3)cc1,3.2,nt,nt,1.1,nt,nt
CN(C)c1cc(Cl)c2nonc2c1N,-9.8,-20.6,99.2*,104.0*,2.2,0.6%
CCN(CC)CCCNC(=O)C1CCN(C(=O)c2oc3cc4sc(N(C)C)nc4cc3c2C)CC1,-1.1,20.1,-11.6,56.7*,1.4,0.0%
Cn1nc(C(=O)NNC(=O)c2cccc(Cl)c2)ccc1=O,-5.9,1.7,-1.1,4.7,-4.2,nt
CCOc1ccc2nc3cc(N=Nc4ccc(N)nc4N)ccc3c(N)c2c1,-29.3,nt,nt,59.0*,nt,-11.8%
CCN1CCCCC(=N/O)/C(=N/O)CCCC1,-8.4,-8.6,-0.1,71.1*,0.3,3.5%
COc1ccc(CN(C(=O)CN2C(=O)NC3(CCC(C)CC3)C2=O)C(C)Cc2cccs2)cc1 (configuration not stated),-18.6,-23.0,2.9,55.4*,1.1,-6.7%
CN(C)/C=C1\C(=O)N(c2ccc(Cl)cc2)CS1(=O)=O,-16.4,nt,nt,-1.5,nt,nt
C[C@H](CO)N1C[C@H](C)[C@H](CN(C)C(=O)Nc2ccc3c(c2)OCO3)Oc2cc(C#Cc3cccnc3)ccc2S1(=O)=O,55.8[16.7 µM],-20.9,3.0,nt,6.5,nt
O=C(NNc1cc(N2CCCC2)nc(N2CCCC2)n1)c1ccc([N+](=O)[O-])cc1,nt,-15.6,-0.1,89.3*,10.2,-2.5%
Cc1ccc(-c2ccc3c(c2)O[C@@H](CN(C)C(=O)C2CCCCC2)[C@@H](C)CN([C@@H](C)CO)S3(=O)=O)cc1,17.7[16.7 µM],nt,nt,nt,nt,nt
Cc1cc(NC(=O)C2CC(=O)N(c3ccccc3C)C2)no1 (configuration not stated),-1.6,-11.6,-2.5,1.6,-0.1,nt
CC(C)n1c2ccccc2c2cc([N+](=O)[O-])ccc21,nt,-20.5,1.8,-0.1,5.1,nt
CCC(=O)N1CCN(c2ccc(Cl)cc2NC(=O)c2ccc(Br)o2)CC1,-1.9,nt,nt,118.6*,nt,-7.9%
CCC(=O)N(C)C[C@@H]1Oc2cc(C#Cc3ccccc3)ccc2S(=O)(=O)N([C@@H](C)CO)C[C@H]1C,26.4[16.7 µM],-9.7,-3.4,nt,-5.1,nt
CCN(CC)CCOc1ccc(Br)cc1,3.3,nt,nt,7.2,nt,nt
Cc1cc[n+](CC(=O)c2ccc3c(c2)OCCO3)cc1,3.1,-19.4,-9.3,-1.9,-2.7,nt
C[C@@H]1CN([C@H](C)CO)C(=O)c2cc(NC(=O)Nc3ccc(C(F)(F)F)cc3)ccc2O[C@@H](C)CCCCO[C@@H]1CN(C)Cc1ccc(Cl)c(Cl)c1,5.5[16.7 µM],-7.5,-0.8,nt,0.1,nt
Cc1cccc(OCCn2c(=S)[nH]c3ccccc32)c1,nt,nt,nt,112.7*,nt,4.0%
CC(C)(C)c1[nH]nc2c1C(c1ccoc1)C(C#N)=C(N)O2 (configuration not stated),-6.9,nt,nt,75.9*,nt,-2.4%
O=C(c1ccccn1)N1C[C@@H]2[C@H](c3ccccc31)[C@@H](CO)N2C(=O)c1ccccn1,-4.5[16.7 µM],nt,nt,nt,nt,nt
C=CCn1c(NS(=O)(=O)c2ccccc2)c(S(=O)(=O)c2ccc(C)cc2)c2nc3ccccc3nc21,-1.6,-13.3,23.4,114.6*,1.8,-5.6%
C[C@H](O)C#Cc1cnc2c(c1)C(=O)N([C@H](C)CO)C[C@@H](C)[C@@H](CN(C)CC1CCOCC1)O2,0.3[16.7 µM],1.8,-0.9,nt,-2.7,nt
